Screens from PubChem BioAssay.
ALR inh: inhibitors of human ALR sulfhydryl oxidase, primary screen, biochemical, H2O2 detection, HRP-luminol luminescence, single point; FAD-linked sulfhydryl oxidase ALR (Homo sapiens), P55789; purified ALR, DTT oxidation; inhibition, % (test concentration not listed); 3.8% of 290,000 active; AID 485317, 2010;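 active means mean replicate inhibition above about 79%, with every replicate also reaching it, limit read from the data; inconclusive means only one of the two criteria met; inactive means mean below limit and not every replicate reaching it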
Target sequence (P55789 whole entry, looked up): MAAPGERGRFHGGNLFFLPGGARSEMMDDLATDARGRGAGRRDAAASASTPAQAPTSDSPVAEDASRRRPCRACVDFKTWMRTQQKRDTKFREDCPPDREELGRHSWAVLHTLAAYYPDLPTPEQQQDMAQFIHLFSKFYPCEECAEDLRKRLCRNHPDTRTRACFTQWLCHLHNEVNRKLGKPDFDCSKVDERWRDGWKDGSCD
PolyA inh: polyadenylation inhibitors in yeast reporter cells, primary screen, luminescence, S. cerevisiae; S. cerevisiae SKY197-pL101 polyadenylation reporter, beta-gal luminescence; efflux-impaired pdr1/pdr3 knockout yeast; score 100 = 6 SD above DMSO; activity score, % at 12 µM; 0.02% of 300,000 active;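 active means lowest replicate activity score at least 50, where 100 means six control SD above control mean; inconclusive means lowest score under 50 but half or more replicates reach 50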;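 further: yeast exposed to compound for 9 h at 30 °C; higher score means more reporter readthrough which indicates perturbed polyadenylation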
IDE act: human IDE activators in live cells, primary screen, fluorescence polarization, HEK cells, FAbeta-B substrate. Insulin-degrading enzyme (Homo sapiens), P14735. FAbeta-B cleavage; 0% vehicle, 100% cell-free pure enzyme wells. activation, % at 5.96 µM. 0.073% of 340,000 active. AID 493087, 2011;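 active means activation above the mean of all tested compounds plus 3 SD, set per screening campaign, cut at about 17% in these data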
IDE cell inh: human IDE inhibitors in live cells, primary screen, fluorescence polarization, HEK cells, FAbetaB substrate; Insulin-degrading enzyme (Homo sapiens), P14735; FAbetaB cleavage; inhibition, % at 5.59 µM; 0.41% of 320,000 active; AID 434962, 2010;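 active means percent inhibition above the average of all tested compounds plus 3 SD, set per screening campaign, cut at about 16% in these data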;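 further: IDE supplied by intact live HEK cells; FP after avidin binding of uncleaved biotin substrate so inhibition keeps polarization high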
CaV13 ICDI inh: Disruptors of the CACNA1D IQ motif to Ca2+-dependent inactivation inhibitor domain association, primary screening, Förster resonance energy transfer in intact living …; HEK cells, CFP/YFP FRET ICDI-IQ, plate reader, 10 min; percent FRET-ratio fall versus neutral wells; inhibition, % at 12.3 µM; 0.098% of 340,000 active;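 active means mean replicate inhibition of at least 30% and at least 1% of replicates passing that level; inconclusive means only one of the two criteria is met; inactive means neither criterion is met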
M18AAP inhibitor: PfM18AAP inhibitors, malaria aminopeptidase, primary screen, biochemical, QFRET, recombinant enzyme; M18 aspartyl aminopeptidase (Plasmodium falciparum 3D7); H-Glu-NHMec fluorogenic cleavage; inhibition, % at 7.35 µM; 1.2% of 290,000 active;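 active means inhibition above the campaign mean inhibition over all tested compounds plus 3 SD, cut at about 28% in these data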
Hits are given with their value. This is a sample that favours compounds with a hit; in the whole collection about 4.1% have one here.

O=C(Nc1ccc(-c2nc3ccc(NC(=O)c4cccs4)cc3[nH]2)cc1)c1cccs1 was read as PolyA inh inactive, IDE act inactive, IDE cell inh inactive, CaV13 ICDI inh inactive and M18AAP inhibitor inactive.
COc1ccc(N2CCN(CC(O)COc3ccc(C)cc3C)CC2)cc1 (stereo unspecified) was read as ALR inh 79, PolyA inh inactive, IDE act inactive, IDE cell inh inactive, CaV13 ICDI inh inactive and M18AAP inhibitor inactive.
For CC(O)CNc1ccc(-c2nn(C)c(=O)c3ccccc23)cc1[N+](=O)[O-] (stereo unspecified) the results were ALR inh inactive, PolyA inh inactive, IDE act inactive, IDE cell inh inactive, CaV13 ICDI inh inactive and M18AAP inhibitor inactive.
COc1ccccc1CNc1ncc(-c2ccc(F)cc2)n1C was read as ALR inh 97.7, PolyA inh inactive, IDE act inactive, IDE cell inh inactive, CaV13 ICDI inh inactive and M18AAP inhibitor inactive.
Screening COc1cccc(N2CCN(c3ccc4nnc(CCC(=O)Nc5ccc(F)cc5F)n4n3)CC2)c1 returned ALR inh inactive, PolyA inh inactive, IDE act inactive, IDE cell inh inactive, CaV13 ICDI inh inactive and M18AAP inhibitor inactive.
For COc1ccc(NC(=O)CN(C)C(=O)CN2C(=O)C3CCCCC3C2=O)cc1 (stereo unspecified) the results were ALR inh inactive, PolyA inh inactive, IDE act inactive, IDE cell inh inactive and CaV13 ICDI inh inactive.
For COc1ccc(/C=N/NC(=O)c2ccc(CSc3nc(C)cc(C)n3)cc2)cc1O the results were ALR inh 77, PolyA inh inactive, IDE act inactive, IDE cell inh inactive, CaV13 ICDI inh inactive and M18AAP inhibitor inactive.
For Cc1c(NC(C)c2cc(Cl)ccc2O)c(=O)n(-c2ccccc2)n1C (stereo unspecified) the results were ALR inh 91, PolyA inh inactive, IDE act inactive, IDE cell inh inactive, CaV13 ICDI inh inactive and M18AAP inhibitor inactive.
For C[c-]1[c-](C)[c-](C)[c-](C)[c-]1C.[Fe].c1cc2nccc(N3CCCC3)[c-]2c1 (stereo unspecified) the results were ALR inh 94, PolyA inh inactive, IDE act inactive, IDE cell inh inactive and CaV13 ICDI inh inactive.
`COCCn1c(C)cc(C(=O)COC(=O)c2ccc3c(c2)NC(=O)CS3)c1C` gave ALR inh 98, PolyA inh inactive, IDE act inactive, IDE cell inh inactive, CaV13 ICDI inh inactive and M18AAP inhibitor inactive.
For COCCNC(=S)Nc1ccc2nc(N3CCOCC3)cc(C)c2c1 the results were ALR inh 84.9, PolyA inh inactive, IDE act inactive, IDE cell inh inactive, CaV13 ICDI inh inactive and M18AAP inhibitor inactive.
`O=C1COc2ccc(-c3csc(NCC4CCCO4)n3)cc2N1` (stereo unspecified) gave ALR inh 87, PolyA inh inactive, IDE act inactive, IDE cell inh inactive, CaV13 ICDI inh inactive and M18AAP inhibitor inactive.
For Cc1nc2ccc(S(=O)(=O)NC(C(=O)NCc3ccc4c(c3)OCO4)C(C)C)cc2s1 (stereo unspecified) the results were ALR inh inactive, PolyA inh inactive, IDE act inactive, IDE cell inh inactive, CaV13 ICDI inh inactive and M18AAP inhibitor inactive.
CCN(CC)c1ccc(NC(=O)CN2CCN(c3ccccc3F)CC2)cc1 was read as ALR inh 99.1, PolyA inh inactive, IDE act inactive, IDE cell inh inactive, CaV13 ICDI inh inactive and M18AAP inhibitor inactive.
Screening COc1ccc(Br)c(Cn2c(C)c(C(=O)NCc3ccc4c(c3)OCCO4)sc2=O)c1 returned CaV13 ICDI inh 47.
Screening COC(=O)c1c(NC(=O)c2ccc(N(C)S(=O)(=O)c3ccc(C)cc3)cc2)sc2c1CCCC2 returned ALR inh inactive, PolyA inh inactive, IDE act inactive, IDE cell inh inactive, CaV13 ICDI inh inactive and M18AAP inhibitor inactive.
Screening Cc1nn2c(-c3cccc(NC(=O)CSc4nc5ccccc5o4)c3)nnc2c2ccccc12 returned ALR inh 99, PolyA inh inactive, IDE act inactive, IDE cell inh inactive and M18AAP inhibitor inactive.
Cc1ccc(/C=N/Nc2cc(C)nc(NCc3ccccc3)n2)cc1 was read as PolyA inh inactive, IDE act inactive, IDE cell inh inactive, CaV13 ICDI inh inactive and M18AAP inhibitor inactive.
`NC(CO)c1cn([C@@H](CCC(=O)O)C(=O)N2CCNCC2)nn1` (stereo partly specified) gave ALR inh inactive, PolyA inh inactive, IDE act 22, IDE cell inh inactive, CaV13 ICDI inh inactive and M18AAP inhibitor inactive.
`COc1ccccc1N1CCN(S(=O)(=O)c2cccs2)CC1` gave ALR inh inactive, PolyA inh inactive, IDE act inactive, IDE cell inh inactive, CaV13 ICDI inh inactive and M18AAP inhibitor inactive.
Screening NC(=O)c1sc2nc(-c3ccco3)ccc2c1N returned ALR inh inactive, PolyA inh inactive, IDE act inactive, IDE cell inh inactive, CaV13 ICDI inh inactive and M18AAP inhibitor inactive.
CC(C)(C)c1nnc2sc(SCC(=O)N3CCCc4ccccc43)nn2c1=O was read as ALR inh 99, PolyA inh inactive, IDE act inactive, IDE cell inh inactive, CaV13 ICDI inh inactive and M18AAP inhibitor inactive.
Screening COc1cc(C(C(=O)NC2CCCC2)N(C(=O)Cc2cccs2)C2CC2)cc(OC)c1OC (stereo unspecified) returned ALR inh inactive, PolyA inh inactive, IDE act inactive, IDE cell inh inactive, CaV13 ICDI inh inactive and M18AAP inhibitor inactive.
For C=CCc1cc(C(=O)N2CCCCC2)ccc1O the results were ALR inh inactive, PolyA inh inactive, IDE act inactive, IDE cell inh inactive, CaV13 ICDI inh inactive and M18AAP inhibitor inactive.
`COc1cc(/C=N/NC(=S)NC2CC3CCC2C3)ccc1O` (stereo unspecified) gave ALR inh 98.7, PolyA inh inactive, IDE act inactive, IDE cell inh inactive, CaV13 ICDI inh inactive and M18AAP inhibitor inactive.
For CC(=O)NCc1ccc(C(=O)CSc2nnc(C3CC3)n2C2CC2)cc1 the results were ALR inh 78, IDE act inactive, IDE cell inh inactive and CaV13 ICDI inh inactive.
Screening COc1cc(C(=O)NCc2nnc(SCC(=O)Nc3cc(C)cc(C)c3)o2)cc(OC)c1OC returned ALR inh 97.3, PolyA inh inactive, IDE act inactive, IDE cell inh inactive, CaV13 ICDI inh inactive and M18AAP inhibitor inactive.
Screening CCOC(=O)/C(=C\Nc1ccc(OCc2ccccc2)cc1)NC(=O)c1ccccc1 returned CaV13 ICDI inh inactive.
Screening CC(C)(C)c1nnc2sc(SCC(=O)c3ccc(Cl)cc3)nn2c1=O returned PolyA inh inactive, IDE act inactive, IDE cell inh inactive and M18AAP inhibitor inactive.
`COCCCNC(=O)c1c(NC(=O)c2cccs2)sc2c1CCCC2` gave ALR inh 86, PolyA inh inactive, IDE act inactive, IDE cell inh inactive, CaV13 ICDI inh inactive and M18AAP inhibitor inactive.
`CCN(CC)c1ccc(/C=N/N=C(N)N)c(O)c1` gave ALR inh 76, PolyA inh inactive, IDE act 18, IDE cell inh inactive, CaV13 ICDI inh inactive and M18AAP inhibitor 29.
CCOc1ccc(NCc2cccn2-c2nnc(N3CCC(C(=O)NCCCN4CCCCC4C)CC3)s2)cc1 (stereo unspecified) was read as ALR inh 99, PolyA inh inactive, IDE act inactive, IDE cell inh inactive, CaV13 ICDI inh inactive and M18AAP inhibitor inactive.
